AMA1 RON2 block = qHTS for Inhibitors of AMA1-RON; Towards Development of Antimalarial Drug Lead: Primary Screen. AlphaScreen AMA1-biotinylated RON2 peptide binding. Potency, µM (top dose mostly 58.2 µM), hits mostly inhibitors. 360,000 compounds, 0.2% hits. Plasmodium falciparum AMA1 (3D7) - RON2 peptide interaction; note: nearly all actives have a fitted effect of over 45% in size
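AMA1 (3D7) with his tag at 25 nM final met compounds first, then biotinylated RON2 peptide at 25 nM; detection used donor plus acceptor beads, 10 µg/mL apiece, read by AlphaScreen after 30 min at room temperature.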
Shiga toxin inh = A qHTS for Small Molecule Inhibitors of Shiga Toxin | Vero cells, Shiga toxin protein synthesis inhibition reporter | inhibition, % at 38.7 µM | 290,000 compounds, 9.2% hits | AID 2315, 2010; in the data active = inhibition mostly above about 28%, no sharp cut-off; inactive = mostly below about 43%
HCV inhibitor = qHTS Assay for Inhibitors of Hepatitis C Virus (HCV) | Huh7.5.1 HCVcc-Cre infection, luciferase reporter, 44 h | Potency, µM (series often up to 41.8 µM), actives largely listed as inhibitors | 340,000 compounds, 3.4% hits
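Cells seeded at 1,000/well and cultured 4 h, then compounds added followed by HCVcc-Cre virus (~0.5 moi). After 44 h further culture, luciferase substrate was added, plates held 15 min at room temperature, and luminescence read for 15 sec.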
Pf growth 96h = Primary qHTS for delayed death inhibitors of the malarial parasite plastid, 96 hour incubation; P. falciparum luciferase reporter growth, 96 h; Potency, µM (top dose mostly 28.7 µM), actives largely listed as inhibitors; 320,000 compounds, 6.9% hits
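Luminescence readout: decreased luciferase signal marks inhibited growth of reporter-expressing P. falciparum in infected red cells (2% hematocrit, 0.05% parasitemia final), exposed to compound two generations (96 h, 37 C, 5% CO2).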
Pf growth 48h = Primary qHTS for delayed death inhibitors of the malarial parasite plastid, 48 hour incubation; AID 504832, 2011; Potency, µM (titrated, usually from 28.7 µM), hits mostly inhibitors; P. falciparum luciferase growth in erythrocytes, 48 h; 310,000 compounds, 5.9% hits
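Firefly luciferase activity from engineered P. falciparum reports growth; inhibitors lower the luminescent signal. Cultures contained 2% hematocrit erythrocytes at 0.1% final parasitemia.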
Cycloheximide cs = Cycloheximide Counterscreen for Small Molecule Inhibitors of Shiga Toxin. cell reporter, cycloheximide protein synthesis inhibition counterscreen. max response, %. 300,000 compounds, 12% hits. AID 2314, 2010; in the data active = max response mostly above about 13%, no sharp cut-off; inactive = mostly below about 14%; note: read at 38.3 µM for the half of the compounds with a filed dose
Each line names hits and unclear results; the compound was inactive in the other large screens. Sampled rows, rich in hits. Any-hit rate of the full collection: about 21%. Unless noted, calls come from the whole dose curve; as a rule, active = well fitted curve in the direction sought with a large enough effect; inconclusive = small, poorly fitted or top-dose-only effect, or another doubt; inactive = no such curve, though single readings can be large; an effect the other way counts as inactive or inconclusive.

O=C(O)c1cc(-c2ccccc2)nc(-c2ccccc2)c1	Pf growth 96h inconclusive (no result: Shiga toxin inh, Cycloheximide cs)
CCn1c(SCC(=O)c2[nH]c(C)c(C(C)=O)c2C)nnc1-c1ccccc1	HCV inhibitor 5.6µM, Pf growth 96h inconclusive
CN1CCN(Cc2nc3ccccc3c(=O)n2Cc2nc(-c3cccc([N+](=O)[O-])c3)cs2)CC1	HCV inhibitor 2.51µM, Pf growth 96h 2.33µM, Pf growth 48h inconclusive
Cc1ccc(C(=O)N2C(CC(=O)Nc3ccc(Cl)cc3)C(=O)NC3CCCCC32)cc1 (centres undefined)	HCV inhibitor inconclusive, Pf growth 48h inconclusive
CCc1cc(C(=O)NC2CCCN(Cc3ccccc3F)C2)n(C)n1 (centres undefined)	HCV inhibitor 8.91µM, Pf growth 96h inconclusive
Cc1cccc(-c2c3c(=O)n(C)c(=O)n(C)c3cn2-c2ccccc2O)c1	HCV inhibitor inconclusive, Pf growth 96h 8.3µM, Pf growth 48h 1.9µM
COc1oc(C(=O)NC2CCCCC2)c(-c2ccc(Cl)cc2)c1S(=O)(=O)c1ccccc1	HCV inhibitor inconclusive (no result: Shiga toxin inh, Pf growth 96h, Pf growth 48h, Cycloheximide cs)
Nc1c(C(=O)NCc2ccccc2)nnn1Cc1ccccc1	none (no result: Pf growth 48h)
CCc1cccc(CC)c1-n1c(SCC(=O)c2c(N)n(C)c(=O)n(C)c2=O)nnc1-c1cccnc1	none
O=C(NCC1CCCO1)C1CCN(C(=O)c2ccc(Cl)cc2)CC1 (centres undefined)	none (no result: Pf growth 96h)
CCOc1ccccc1N1CCN(C(=O)NCc2ccc(C)cc2)CC1	Pf growth 48h inconclusive
Cc1cc(Cl)c2oc(C(=O)N(C)Cc3nccn3C)c(C)c2c1	HCV inhibitor inconclusive, Pf growth 48h inconclusive
CC(=O)Nc1ccc(SC[C@H](Cc2ccccc2)N2CC[C@@H](C(C)(C)C)CCC2=O)cc1	HCV inhibitor inconclusive, Pf growth 96h inconclusive, Pf growth 48h 1.9µM (no result: Shiga toxin inh, Cycloheximide cs)
O=C(NCC1CCCO1)C(c1ccc(F)cc1)N(Cc1ccc(F)cc1)C(=O)Cn1nnc(-c2cccs2)n1 (centres undefined)	HCV inhibitor 2.5µM, Pf growth 96h inconclusive, Pf growth 48h inconclusive
C=C1CCN(C(Cc2ccccc2)C(=O)NCc2ccc(Cl)c(Cl)c2)S(=O)(=O)c2ccccc21 (centres undefined)	none (no result: AMA1 RON2 block, HCV inhibitor, Pf growth 96h, Pf growth 48h)
Cc1cc(C(=O)CSc2nnc(-c3ccc(F)cc3)o2)c(C)n1CC1COc2ccccc2O1 (centres undefined)	Pf growth 96h inconclusive, Pf growth 48h inconclusive
Cc1cccc(-n2ncc3c(N4CCCc5ccccc54)ncnc32)c1	HCV inhibitor inconclusive (no result: Pf growth 48h)
CCN(C(=O)COC(=O)c1c(C)nn(-c2ccccc2)c1C)C1CCS(=O)(=O)C1 (centres undefined)	Shiga toxin inh 43, Cycloheximide cs 16
CC(=O)Nc1c(C(=O)O)oc2ccccc12	Cycloheximide cs 23.5
Cc1ccc(-c2nc(N/N=C/c3cccnc3)c3ccccc3n2)cc1	HCV inhibitor inconclusive, Pf growth 96h inconclusive, Cycloheximide cs 20 (no result: Pf growth 48h)
CCN1C(=O)CC(Sc2ccccc2C(=O)O)C1=O (centres undefined)	none (no result: Pf growth 96h)
Cc1nc(-c2ccccc2)sc1-c1ccn[nH]1	Shiga toxin inh 69, HCV inhibitor inconclusive, Cycloheximide cs 28
COC(=O)COc1ccc(NC(=O)C2CCCO2)cc1 (centres undefined)	AMA1 RON2 block inconclusive, Pf growth 96h inconclusive
COc1ccc(NC(=O)C2CCCO2)cc1 (centres undefined)	Cycloheximide cs 16
CC(c1ccncn1)N(C)C(=O)c1ccc2oc(Cc3ccccc3)nc2c1 (centres undefined)	Shiga toxin inh 50.0, Cycloheximide cs 34.2
Cc1ccc(NS(=O)(=O)c2cccc(C(=O)NCC(c3cccs3)N3CCOCC3)c2)cc1 (centres undefined)	HCV inhibitor inconclusive, Pf growth 96h inconclusive, Pf growth 48h inconclusive (no result: Shiga toxin inh, Cycloheximide cs)
O=C(CN1C(=O)NC(c2ccccc2)(c2ccccc2)C1=O)N1CCOCC1	none (no result: Shiga toxin inh, Cycloheximide cs)
CC(=O)c1cccc(NC(=O)Nc2ccc3c(c2)N(C)C(=O)CS3)c1	HCV inhibitor 3.2µM, Pf growth 48h inconclusive
COC(=O)c1ccc(-c2sc3nc(N4CCOCC4)c4c(c3c2N)CCCC4)o1	HCV inhibitor inconclusive, Pf growth 96h 9.3µM
COc1ccc(C2C(C(=O)Nc3ccccc3OC)=C(C)Nc3ncnn32)cc1 (centres undefined)	none (no result: Pf growth 48h)
CC1CCN(CCNC(=O)c2ccc(NC(=O)C3CCCO3)cc2)CC1 (centres undefined)	none
Cc1ccn(CCC(=O)O)n1	none
O=C(Nc1ccccc1OC(F)F)c1ccc(F)cc1	none
O=C(NCCN1CCOCC1)c1ccc(NS(=O)(=O)c2cccc([N+](=O)[O-])c2)cc1	none (no result: Shiga toxin inh, Cycloheximide cs)
CCOc1ccc(/C=N/Nc2ccc(Cl)nn2)c(O)c1	Shiga toxin inh 58, Pf growth 96h inconclusive, Pf growth 48h 1.3µM
COC(=O)C(C)(C)ONC(=O)Nc1ccccc1Cl	none
Cc1ccc(-c2nc(NCCCO)c3ccccc3n2)cc1	HCV inhibitor inconclusive
CCOC(=O)C1(C(=O)OCC)NC(=O)CC1C(C)C (centres undefined)	none (no result: Shiga toxin inh, Pf growth 96h, Pf growth 48h, Cycloheximide cs)
Cc1ccc(-c2cc(C(=O)Nc3ccc(S(=O)(=O)Nc4ncccn4)cc3)[nH]n2)c(O)c1C	Pf growth 96h 9.3µM, Pf growth 48h inconclusive
COc1cc2c(cc1NC(=S)Nc1ccccc1C)oc1ccccc12	Shiga toxin inh 91, HCV inhibitor inconclusive, Cycloheximide cs 33 (no result: Pf growth 96h)
COc1cccc(NC(=S)N2CCN(S(=O)(=O)c3ccc(F)cc3)CC2)c1	Pf growth 96h inconclusive, Pf growth 48h 1.9µM
COc1ccc(C(=O)Nc2cnc3sc(C)nn3c2=O)cc1	Shiga toxin inh 46.2, Pf growth 96h inconclusive, Cycloheximide cs 24.0
CC(C)N1CCc2c(sc(NC(=O)c3ccc(S(=O)(=O)N(C)CC4CCCO4)cc3)c2C(N)=O)C1 (centres undefined)	HCV inhibitor inconclusive, Pf growth 96h inconclusive, Pf growth 48h inconclusive
COCCSc1ccccc1C(=O)N1CCc2ccccc2C1	none
CC(C)c1ccccc1NC(=O)COC(=O)c1cccnc1	Pf growth 96h 13µM
COc1ccc(S(=O)(=O)NCc2ccc(C(=O)NCCN(C)Cc3ccccc3)cc2)cc1	none (no result: Shiga toxin inh, HCV inhibitor, Pf growth 96h, Pf growth 48h, Cycloheximide cs)
O=S(=O)(Nc1ccc(-c2nc3ccccc3o2)cc1)c1ccccc1	none (no result: Pf growth 48h)
Cc1nonc1NC(=O)OC1CCCCC1	Pf growth 96h 1µM, Pf growth 48h inconclusive
CCOc1ccc(NC(=O)COc2ccccc2)c([N+](=O)[O-])c1	AMA1 RON2 block inconclusive, Shiga toxin inh 82, Cycloheximide cs 28
COCCNC(=O)C1CCCN(Cc2ccccc2F)CC1 (centres undefined)	none (no result: Shiga toxin inh, HCV inhibitor, Pf growth 96h, Pf growth 48h, Cycloheximide cs)
CCCNC(=S)Nc1cc2oc3ccccc3c2cc1OC	HCV inhibitor inconclusive, Pf growth 96h 3.3µM, Pf growth 48h inconclusive
O=[N+]([O-])c1cccc(S(=O)(=O)NCCCn2ccnc2)c1	none
Cc1ccc(S(=O)(=O)N2CCN(C(=O)COC(=O)CNC(=O)c3ccccc3F)CC2)c(C)c1	none (no result: Shiga toxin inh, Pf growth 96h, Pf growth 48h, Cycloheximide cs)
CCn1c(SCC(=O)c2[nH]c(C)c(C(C)=O)c2C)nnc1-c1ccncc1	HCV inhibitor inconclusive
